Reference: PubChem BioAssay AID602197 (NMMLSC, 2012)
This is one part of the list. Unmarked numbers belong to inactive results. Cut-off read from the data, not from the text of the source: active = response above about 24%; inactive = the rest.

Assay: yeast V-ATPase proton pumping modulators, confirmation, S. cerevisiae, pH-sensitive GFP, second cherry-pick (AID 602197);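 note: plate controls were vehicle wells for no effect and positive control wells for full effect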
Settings: S. cerevisiae pHLuorin cytosolic pH, V-ATPase proton transport; at 10 µM; active compounds read high

Structure (SMILES) | response
CC(=O)Nc1ccc(C(=O)C(Cc2ccccc2)N(C)C)cc1 (configuration not stated) | 2.66%
Cc1ccccc1N1C(=O)NC(=O)/C(=C\c2cc(C)n(C)c2C)C1=O | 1.24%
